Measurements taken from the supplement of paper PMC10849652.
The full data set covers some 8,800 targets. This sample favours those with a hit. About 0.5% of all pairs of compound and target were hits.

How the values were obtained:
Assay in all cases: log2 fold change, soluble protein after heating vs DMSO (PISA); higher = thermal stabilisation; K562 lysate, 10 uM; active = over 0.2 and 3.5 SD of the protein, either way, in both replicates (recomputed)
vemurafenib = compound: CCCS(=O)(=O)Nc1ccc(F)c(C(=O)c2c[nH]c3ncc(-c4ccc(Cl)cc4)cc23)c1F [vemurafenib]
Procedure, shortened: (§1)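 Quantification was by TMTpro 16plex LC-MS/MS with equalised channel sums, applied to the supernatant after 21,000xg for 90 min. Samples were crude K562 extract at 1 mg/mL protein in PBS pH 7.4 with 1 mM MgCl2, treated with 10 μM compound for 30 min, heated for 3 min across 48°C-58°C, pooled and brought to 0.5% NP-40 at 4°C. Values are log-two fold changes in thermal stability relative to solvent controls, from duplicates.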

[1] = compound: CCCS(=O)(=O)Nc1ccc(F)c(C(=O)c2c[nH]c3ncc(Cl)cc23)c1F
Procedure, shortened: as §1

barasertib = compound: CCN(CCCOc1ccc2c(Nc3cc(CC(=O)Nc4cccc(F)c4)[nH]n3)ncnc2c1)CCOP(=O)(O)O [barasertib]
Procedure, shortened: as §1

[2] = compound: CC[C@@H]1C(=O)N(C)c2cnc(Nc3ccc(C(=O)NC4CCN(C)CC4)cc3OC)nc2N1C1CCCC1
Procedure, shortened: as §1

volasertib = compound: CC[C@@H]1C(=O)N(C)c2cnc(Nc3ccc(C(=O)N[C@H]4CC[C@H](N5CCN(CC6CC6)CC5)CC4)cc3OC)nc2N1C(C)C [volasertib]
Procedure, shortened: as §1

[3] = compound: CCn1c(C(=O)N(C2CC2)C2CC2)cc2c3c(ncn3C)c(Nc3cc(C)n(C)n3)nc21
Procedure, shortened: as §1

[4] = compound: CCn1cc(-c2ccnc3[nH]c(-c4cccc(CN(C)C)c4)cc23)c(-c2ccc(NC(=O)N(C)C)cc2)n1
Procedure, shortened: as §1

[5] = compound: CN1CCC(CNc2ccc3ncc(-c4cccc(OC(F)(F)F)c4)n3n2)CC1
Procedure, shortened: as §1

saracatinib = compound: CN1CCN(CCOc2cc(OC3CCOCC3)c3c(Nc4c(Cl)ccc5c4OCO5)ncnc3c2)CC1 [saracatinib]
Procedure, shortened: as §1

sotrastaurin = compound: CN1CCN(c2nc(C3=C(c4c[nH]c5ccccc45)C(=O)NC3=O)c3ccccc3n2)CC1 [sotrastaurin]
Procedure, shortened: as §1

alvocidib = compound: CN1CC[C@H](c2c(O)cc(O)c3c(=O)cc(-c4ccccc4Cl)oc23)[C@H](O)C1 [alvocidib]
Procedure, shortened: as §1

Tubastatin A = compound: CN1CCc2c(c3ccccc3n2Cc2ccc(C(=O)NO)cc2)C1 [Tubastatin A]
Procedure, shortened: as §1

[6] = compound: CNC(=O)C1=CC=CC=C1NC2=NC(=NC=C2Cl)NC3=C(C=C(C=C3)N4CCOCC4)OC
Procedure, shortened: as §1

defactinib = compound: CNC(=O)c1ccc(Nc2ncc(C(F)(F)F)c(NCc3nccnc3N(C)S(C)(=O)=O)n2)cc1 [defactinib]
Procedure, shortened: as §1

[7] = compound: CNc1nc(-c2ccc3c(N)n[nH]c3c2)cc(N2C[C@@H](C(=O)NC3CCCCC3)CC[C@H]2C)n1
Procedure, shortened: as §1

encorafenib = compound: COC(=O)N[C@@H](C)CNc1nccc(-c2cn(C(C)C)nc2-c2cc(Cl)cc(NS(C)(=O)=O)c2F)n1 [encorafenib]
Procedure, shortened: as §1

[8] = compound: COC(=O)[C@H](CCSC)NC(=O)C1=C(C=C(C=C1)NC[C@H](CS)N)C2=CC=CC=C2
Procedure, shortened: as §1

[9] = compound: COc1cc2nc(-c3cc(F)ccc3O)nc(N[C@@H]3CNC[C@H]3C(C)(C)O)c2cc1OC
Procedure, shortened: as §1

alisertib = compound: COc1cc(Nc2ncc3c(n2)-c2ccc(Cl)cc2C(c2c(F)cccc2OC)=NC3)ccc1C(=O)O [alisertib]
Procedure, shortened: as §1

gefitinib = compound: COc1cc2ncnc(Nc3ccc(F)c(Cl)c3)c2cc1OCCCN1CCOCC1 [gefitinib]
Procedure, shortened: as §1

Measured: log2 fold change

PPM1H (UniProt Q9ULR3)
UniProt Q9ULR3, sequence (Q9ULR3 whole entry, looked up): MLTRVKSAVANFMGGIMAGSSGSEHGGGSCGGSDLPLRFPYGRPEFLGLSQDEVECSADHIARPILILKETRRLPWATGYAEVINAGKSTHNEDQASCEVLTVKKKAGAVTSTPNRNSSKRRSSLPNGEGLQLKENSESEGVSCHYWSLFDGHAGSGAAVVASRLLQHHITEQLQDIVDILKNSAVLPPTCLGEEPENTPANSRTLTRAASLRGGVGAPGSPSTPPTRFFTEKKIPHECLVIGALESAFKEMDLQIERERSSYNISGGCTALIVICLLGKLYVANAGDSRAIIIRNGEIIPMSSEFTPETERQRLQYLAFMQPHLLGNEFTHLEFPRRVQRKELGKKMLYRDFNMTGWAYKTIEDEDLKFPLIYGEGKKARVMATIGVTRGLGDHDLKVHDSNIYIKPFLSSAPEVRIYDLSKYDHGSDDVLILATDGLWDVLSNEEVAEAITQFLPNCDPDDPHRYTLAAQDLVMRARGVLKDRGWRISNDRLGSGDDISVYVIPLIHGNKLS
inactive: vemurafenib 0.066 | [1] -0.001 | barasertib 0 | [2] 0.103 | volasertib 0.025 | [3] 0 | [4] -0.079 | [5] 0.041 | saracatinib -0.062 | sotrastaurin 0.022 | alvocidib -0.046 | Tubastatin A 0.071 | [6] 0.006 | defactinib -0.03 | [7] 0.078 | encorafenib -0.008 | [8] -0.028 | [9] 0.05

PTK2B (UniProt Q14289)
UniProt Q14289, sequence (Q14289 whole entry, looked up): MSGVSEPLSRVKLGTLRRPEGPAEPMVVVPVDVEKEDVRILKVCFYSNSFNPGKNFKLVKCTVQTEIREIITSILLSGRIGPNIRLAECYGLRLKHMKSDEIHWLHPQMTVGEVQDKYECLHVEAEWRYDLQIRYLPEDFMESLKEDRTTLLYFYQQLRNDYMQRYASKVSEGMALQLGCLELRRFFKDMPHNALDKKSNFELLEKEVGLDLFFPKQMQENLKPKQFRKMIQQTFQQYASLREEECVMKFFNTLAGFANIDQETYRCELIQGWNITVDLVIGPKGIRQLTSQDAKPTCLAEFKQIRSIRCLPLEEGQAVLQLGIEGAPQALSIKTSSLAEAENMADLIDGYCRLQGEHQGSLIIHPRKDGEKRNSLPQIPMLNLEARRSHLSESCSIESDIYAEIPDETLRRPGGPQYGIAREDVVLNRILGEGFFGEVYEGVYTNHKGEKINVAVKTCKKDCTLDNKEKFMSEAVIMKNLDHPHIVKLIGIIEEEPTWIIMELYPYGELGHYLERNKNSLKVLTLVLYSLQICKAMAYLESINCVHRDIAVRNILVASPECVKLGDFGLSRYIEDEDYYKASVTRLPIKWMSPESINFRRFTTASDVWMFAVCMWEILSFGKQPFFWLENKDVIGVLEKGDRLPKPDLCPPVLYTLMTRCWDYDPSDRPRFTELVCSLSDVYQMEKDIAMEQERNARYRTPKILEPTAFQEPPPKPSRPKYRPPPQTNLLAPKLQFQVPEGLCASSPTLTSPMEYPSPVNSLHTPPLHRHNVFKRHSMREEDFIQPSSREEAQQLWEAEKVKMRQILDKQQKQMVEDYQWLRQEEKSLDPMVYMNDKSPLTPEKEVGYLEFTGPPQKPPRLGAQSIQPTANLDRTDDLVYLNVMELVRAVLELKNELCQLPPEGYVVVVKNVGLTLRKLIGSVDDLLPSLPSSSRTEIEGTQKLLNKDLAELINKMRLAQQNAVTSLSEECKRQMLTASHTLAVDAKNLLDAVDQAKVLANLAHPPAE
inactive: vemurafenib 0.001 | [1] -0.03 | barasertib -0.013 | [2] 0.118 | volasertib 0.022 | [3] -0.044 | [4] 0.001 | [5] 0.107 | saracatinib 0.019 | sotrastaurin 0.033 | Tubastatin A -0.071 | defactinib 0.315 | [7] -0.063 | encorafenib -0.048 | [8] -0.007 | alisertib 0.093 | [9] 0.103 | gefitinib -0.056
active: [6] 0.401

PTGR2 (UniProt Q8N8N7)
UniProt Q8N8N7, sequence (Q8N8N7 whole entry, looked up): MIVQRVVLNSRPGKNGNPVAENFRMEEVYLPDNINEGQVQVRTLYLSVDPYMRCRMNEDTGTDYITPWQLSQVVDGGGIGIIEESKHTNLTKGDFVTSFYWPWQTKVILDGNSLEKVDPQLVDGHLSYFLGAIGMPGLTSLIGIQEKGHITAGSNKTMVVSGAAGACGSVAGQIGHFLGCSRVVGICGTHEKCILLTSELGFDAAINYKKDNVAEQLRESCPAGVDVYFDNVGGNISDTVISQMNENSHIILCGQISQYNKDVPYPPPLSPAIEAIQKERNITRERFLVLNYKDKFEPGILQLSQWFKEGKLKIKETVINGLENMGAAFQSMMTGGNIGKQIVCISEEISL
inactive: vemurafenib -0.029 | [1] 0.04 | barasertib -0.022 | [2] 0.056 | volasertib -0.039 | [3] 0.069 | [4] 0.012 | [5] 0.092 | saracatinib -0.021 | sotrastaurin 0.1 | alvocidib 0.018 | Tubastatin A -0.023 | [6] 0.02 | defactinib 0.018 | [7] -0.021 | encorafenib -0.043 | alisertib 0.014 | [9] 0.004 | gefitinib -0.007
active: [8] 0.694

PUF60 isoform 2 (UniProt Q9UHX1)
UniProt Q9UHX1, sequence (Q9UHX1 whole entry, looked up): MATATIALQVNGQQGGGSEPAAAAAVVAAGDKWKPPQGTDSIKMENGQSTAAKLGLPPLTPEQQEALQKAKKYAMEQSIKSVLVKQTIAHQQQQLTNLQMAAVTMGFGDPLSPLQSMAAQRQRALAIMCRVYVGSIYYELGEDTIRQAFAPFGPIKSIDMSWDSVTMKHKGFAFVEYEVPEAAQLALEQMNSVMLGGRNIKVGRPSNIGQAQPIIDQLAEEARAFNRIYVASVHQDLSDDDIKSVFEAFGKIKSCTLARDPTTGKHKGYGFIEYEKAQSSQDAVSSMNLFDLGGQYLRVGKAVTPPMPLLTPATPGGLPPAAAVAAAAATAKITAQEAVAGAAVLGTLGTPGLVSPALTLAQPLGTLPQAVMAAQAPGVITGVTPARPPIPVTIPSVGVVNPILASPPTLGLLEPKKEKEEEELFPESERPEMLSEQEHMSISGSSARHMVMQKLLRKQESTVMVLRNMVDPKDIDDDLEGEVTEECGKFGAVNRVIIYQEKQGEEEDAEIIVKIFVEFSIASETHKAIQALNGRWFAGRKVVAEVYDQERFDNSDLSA
inactive: vemurafenib -0.126 | [1] 0.101 | barasertib -0.057 | [2] 0.047 | volasertib 0.021 | [3] -0.062 | [5] -0.115 | sotrastaurin -0.043 | alvocidib 0.223 | Tubastatin A 0.003 | [6] 0.264 | defactinib 0.108 | encorafenib 0.039 | [8] -0.12 | alisertib -0.076 | [9] 0.038 | gefitinib 0.044
active: [4] 1.25

PHF14 (UniProt O94880)
inactive: vemurafenib 0.079 | [1] -0.127 | barasertib -0.046 | [2] 0.341 | volasertib 0.004 | [3] -0.02 | saracatinib -0.047 | Tubastatin A 0.01 | defactinib -0.012 | [7] 0.02 | encorafenib -0.014 | [8] 0.1 | alisertib 0.044 | [9] -0.069 | gefitinib -0.042

PITRM1 isoform 2 (UniProt Q5JRX3)
UniProt Q5JRX3, sequence (Q5JRX3 whole entry, looked up): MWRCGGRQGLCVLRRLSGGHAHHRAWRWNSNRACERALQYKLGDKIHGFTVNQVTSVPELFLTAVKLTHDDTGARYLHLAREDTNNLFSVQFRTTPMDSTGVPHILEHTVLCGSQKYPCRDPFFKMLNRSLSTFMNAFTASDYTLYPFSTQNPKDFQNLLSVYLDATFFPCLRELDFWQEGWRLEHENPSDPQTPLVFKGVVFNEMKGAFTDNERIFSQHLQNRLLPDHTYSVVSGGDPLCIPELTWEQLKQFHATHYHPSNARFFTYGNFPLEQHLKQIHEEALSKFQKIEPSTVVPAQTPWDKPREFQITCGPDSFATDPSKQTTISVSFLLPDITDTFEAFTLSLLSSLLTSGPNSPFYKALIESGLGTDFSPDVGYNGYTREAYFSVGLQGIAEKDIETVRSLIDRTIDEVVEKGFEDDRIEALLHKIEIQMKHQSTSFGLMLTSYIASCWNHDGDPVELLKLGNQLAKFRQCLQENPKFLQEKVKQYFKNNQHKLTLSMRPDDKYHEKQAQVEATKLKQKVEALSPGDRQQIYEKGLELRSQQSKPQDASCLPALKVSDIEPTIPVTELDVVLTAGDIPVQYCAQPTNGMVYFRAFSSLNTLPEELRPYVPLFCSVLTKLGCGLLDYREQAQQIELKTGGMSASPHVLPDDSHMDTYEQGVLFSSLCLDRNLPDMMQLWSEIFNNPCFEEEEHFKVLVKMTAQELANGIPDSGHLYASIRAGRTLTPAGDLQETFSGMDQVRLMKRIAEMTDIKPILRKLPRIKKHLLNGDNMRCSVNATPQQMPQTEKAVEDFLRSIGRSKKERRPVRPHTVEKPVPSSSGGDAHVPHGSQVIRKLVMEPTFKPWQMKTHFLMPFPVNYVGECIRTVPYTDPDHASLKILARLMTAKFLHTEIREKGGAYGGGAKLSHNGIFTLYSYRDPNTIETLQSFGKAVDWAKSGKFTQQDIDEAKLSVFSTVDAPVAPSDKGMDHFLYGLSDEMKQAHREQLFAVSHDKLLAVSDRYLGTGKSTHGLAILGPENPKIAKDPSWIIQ
inactive: vemurafenib -0.026 | [1] 0.001 | barasertib -0.01 | [2] -0.018 | volasertib 0.127 | [3] -0.008 | [4] 0.07 | [5] -0.048 | saracatinib -0.021 | sotrastaurin 0.007 | alvocidib 0.016 | Tubastatin A 0.04 | [6] 0.023 | defactinib 0.008 | [7] -0.029 | encorafenib -0.012 | alisertib -0.016 | [9] -0.016 | gefitinib 0.044
active: [8] 0.228

PPP2CA (UniProt P67775)
inactive: vemurafenib 0.061 | [1] -0.008 | barasertib -0.012 | [2] 0.032 | volasertib -0.012 | [3] 0.02 | [4] 0.13 | [5] 0.049 | saracatinib 0.039 | sotrastaurin -0.047 | alvocidib -0.062 | Tubastatin A -0.018 | [6] 0.026 | defactinib -0.064 | [7] -0.019 | encorafenib 0.128 | alisertib -0.016 | [9] -0.013 | gefitinib -0.009
active: [8] -0.374

POLD3 (UniProt Q15054)
inactive: vemurafenib 0.003 | [1] -0.005 | barasertib 0.004 | [2] -0.014 | volasertib -0.045 | [3] -0.013 | [4] 0.009 | [5] -0.03 | saracatinib 0.028 | sotrastaurin -0.01 | alvocidib 0.041 | Tubastatin A -0.032 | [6] 0.099 | defactinib -0.033 | [7] -0.03 | encorafenib 0.021 | [8] 0.048 | alisertib -0.025 | [9] 0.007 | gefitinib -0.018

PDIA4 (UniProt P13667)
inactive: vemurafenib -0.007 | [1] -0.02 | barasertib -0.028 | [2] 0.017 | volasertib 0.012 | [3] -0.008 | [4] 0.036 | [5] -0.045 | saracatinib 0.012 | sotrastaurin 0 | alvocidib 0.025 | Tubastatin A 0.05 | [6] -0.008 | defactinib -0.042 | [7] -0.012 | encorafenib -0.011 | [8] -0.027 | alisertib -0.007 | [9] -0.001 | gefitinib -0.011

PPCDC (UniProt Q96CD2)
UniProt Q96CD2, sequence (Q96CD2 whole entry, looked up): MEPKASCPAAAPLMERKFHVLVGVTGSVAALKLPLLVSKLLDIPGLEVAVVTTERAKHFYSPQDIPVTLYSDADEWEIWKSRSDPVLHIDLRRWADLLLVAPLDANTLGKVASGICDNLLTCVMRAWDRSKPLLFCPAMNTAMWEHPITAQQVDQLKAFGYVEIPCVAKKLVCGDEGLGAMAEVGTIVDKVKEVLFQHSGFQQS
inactive: vemurafenib 0.1 | [1] 0.003 | barasertib 0.066 | [2] 0.047 | volasertib 0.006 | [3] 0.008 | [4] -0.342 | [5] 0.165 | saracatinib 0.018 | sotrastaurin 0.038 | alvocidib -0.08 | Tubastatin A 0.034 | [6] -0.053 | defactinib -0.037 | [7] -0.054 | encorafenib -0.082 | [8] -0.027 | alisertib -0.051 | [9] 0.032 | gefitinib 0.028

PPP1R12B isoform 6 (UniProt O60237)
inactive: vemurafenib 0.08 | [1] 0.036 | barasertib -0.046 | [2] 0.133 | volasertib -0.029 | [3] -0.209 | saracatinib -0.047 | sotrastaurin -0.057 | Tubastatin A 0.081 | [6] 0.006 | defactinib -0.046 | [7] 0.016 | encorafenib -0.011 | [8] 0.145 | [9] 0.072

PMPCA (UniProt Q10713)
UniProt Q10713, sequence (Q10713 whole entry, looked up): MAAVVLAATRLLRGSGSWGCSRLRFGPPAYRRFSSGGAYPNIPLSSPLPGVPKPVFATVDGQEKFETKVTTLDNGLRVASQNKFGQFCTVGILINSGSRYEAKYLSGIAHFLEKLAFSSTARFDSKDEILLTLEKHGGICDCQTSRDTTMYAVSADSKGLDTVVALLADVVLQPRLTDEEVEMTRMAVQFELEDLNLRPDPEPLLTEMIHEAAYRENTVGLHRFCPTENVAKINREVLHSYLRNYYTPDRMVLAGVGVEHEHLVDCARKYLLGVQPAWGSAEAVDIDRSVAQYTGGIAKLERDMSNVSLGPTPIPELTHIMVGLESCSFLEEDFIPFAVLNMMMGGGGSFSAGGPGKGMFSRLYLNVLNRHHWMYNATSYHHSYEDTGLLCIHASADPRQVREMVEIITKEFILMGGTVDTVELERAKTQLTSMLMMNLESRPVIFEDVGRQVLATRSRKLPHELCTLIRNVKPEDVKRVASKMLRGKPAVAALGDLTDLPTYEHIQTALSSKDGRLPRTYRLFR
inactive: vemurafenib 0.047 | [1] 0.037 | barasertib -0.014 | [2] -0.039 | volasertib -0.031 | [3] -0.025 | [4] -0.017 | [5] 0.233 | saracatinib -0.024 | sotrastaurin 0.006 | alvocidib -0.006 | Tubastatin A 0.049 | [6] -0.045 | defactinib 0.004 | [7] -0.004 | encorafenib 0.001 | [8] 0.04 | alisertib -0.03 | [9] 0.003 | gefitinib -0.02

PLIN2 (UniProt Q99541)
inactive: vemurafenib 0.014 | [1] -0.01 | barasertib 0.073 | [2] 0.033 | volasertib 0.003 | [3] 0.048 | [4] 0.033 | [5] -0.181 | saracatinib 0.019 | sotrastaurin 0.007 | alvocidib -0.008 | Tubastatin A -0.107 | [6] -0.014 | defactinib 0.049 | [7] 0.002 | encorafenib 0.061 | [8] -0.107 | alisertib 0.044 | [9] -0.071 | gefitinib 0.104

PTPN2 (UniProt P17706)
inactive: vemurafenib 0.027 | [1] -0.017 | barasertib 0.051 | [2] -0.028 | volasertib 0 | [3] 0.005 | [4] -0.084 | [5] -0.031 | saracatinib -0.052 | sotrastaurin 0.011 | alvocidib -0.036 | Tubastatin A -0.115 | [6] 0.049 | defactinib -0.008 | [7] 0.005 | encorafenib -0.035 | [8] 0.053 | alisertib 0.052 | [9] -0.006 | gefitinib -0.006

PLK1 (UniProt P53350)
UniProt P53350, sequence (P53350 whole entry, looked up): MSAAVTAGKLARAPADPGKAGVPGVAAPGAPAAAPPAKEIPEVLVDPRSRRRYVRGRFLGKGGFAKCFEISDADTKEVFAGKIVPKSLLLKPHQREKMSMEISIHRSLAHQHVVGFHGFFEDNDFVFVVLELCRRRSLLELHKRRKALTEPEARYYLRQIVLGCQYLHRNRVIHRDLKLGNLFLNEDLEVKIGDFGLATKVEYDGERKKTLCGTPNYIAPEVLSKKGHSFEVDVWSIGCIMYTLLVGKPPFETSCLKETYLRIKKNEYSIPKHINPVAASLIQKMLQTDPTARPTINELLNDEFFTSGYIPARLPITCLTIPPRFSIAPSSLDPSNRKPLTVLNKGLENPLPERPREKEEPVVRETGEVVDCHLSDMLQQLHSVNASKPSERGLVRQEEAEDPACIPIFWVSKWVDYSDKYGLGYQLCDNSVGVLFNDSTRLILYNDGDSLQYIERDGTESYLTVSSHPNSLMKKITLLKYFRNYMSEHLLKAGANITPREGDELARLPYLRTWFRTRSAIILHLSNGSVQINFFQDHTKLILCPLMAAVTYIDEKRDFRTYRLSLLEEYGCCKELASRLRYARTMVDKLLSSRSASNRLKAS
active: sotrastaurin -0.335 | [6] -0.347
inactive: vemurafenib 0.053 | [1] -0.009 | barasertib 0.003 | volasertib -0.009 | [3] 0.014 | [4] 0.165 | [5] -0.279 | saracatinib 0.021 | alvocidib 0.059 | Tubastatin A -0.108 | defactinib -0.268 | [7] 0.006 | encorafenib 0.097 | [8] -0.034 | alisertib -0.003 | [9] -0.023 | gefitinib 0.003

PPP1R14C (UniProt Q8TAE6)
UniProt Q8TAE6, sequence (Q8TAE6 whole entry, looked up): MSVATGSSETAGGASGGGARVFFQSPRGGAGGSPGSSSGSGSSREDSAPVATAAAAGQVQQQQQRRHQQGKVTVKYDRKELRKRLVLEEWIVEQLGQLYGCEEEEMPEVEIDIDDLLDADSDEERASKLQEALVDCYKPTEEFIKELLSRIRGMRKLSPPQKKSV
inactive: vemurafenib -0.183 | [1] 0.008 | barasertib 0.002 | [2] -0.084 | volasertib 0.037 | [3] 0.072 | [4] -0.217 | [5] 0.017 | saracatinib -0.022 | alvocidib -0.045 | Tubastatin A -0.033 | defactinib -0.002 | [7] -0.14 | encorafenib 0.064 | [8] 0.014 | alisertib -0.044 | [9] -0.04 | gefitinib 0.032

PUS3 (UniProt Q9BZE2)
inactive: vemurafenib 0.083 | [1] 0.036 | barasertib 0.074 | [2] -0.058 | volasertib -0.007 | [3] 0.071 | [4] 0.193 | [5] -0.195 | saracatinib 0.018 | sotrastaurin 0.052 | alvocidib 0.094 | Tubastatin A -0.181 | [6] 0.035 | defactinib -0.089 | [7] -0.117 | encorafenib 0.06 | [8] 0.04 | alisertib 0.01 | [9] -0.021 | gefitinib 0.041
